# About 83,000 compounds went through this panel and 20% of them were active in at least one assay; those are over-represented in the sample as a whole.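 Interpretation: 100, growth as untreated; towards 0, rising growth inhibition; 0, no net growth; 0 to -100, cell death. Compounds scoring below 10 were considered active.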 A number with no mark means an inactive call. The source made the active and inactive calls.
# Assays:
# Experiment in all cases: NCI-60 one-dose screen, 48 h (100 = growth as untreated, 0 = no growth, -100 = all killed)
# Details in all cases: 10 µM unless noted
# DU-145 prostate = system: DU-145 prostate
# MALME-3M melanoma = system: MALME-3M melanoma
# MDA-MB-231 breast = system: MDA-MB-231 breast
# RXF 393 renal = system: RXF 393 renal
# SF-268 CNS = system: SF-268 CNS
# SF-295 CNS = system: SF-295 CNS
# SF-539 CNS = system: SF-539 CNS
# UACC-257 melanoma = system: UACC-257 melanoma
# M14 melanoma = system: M14 melanoma
# HCT-15 colon = system: HCT-15 colon
# HT29 colon = system: HT29 colon
# SNB-75 CNS = system: SNB-75 CNS
# SNB-19 CNS = system: SNB-19 CNS
# U251 CNS = system: U251 CNS
# PC-3 prostate = system: PC-3 prostate
# SK-MEL-5 melanoma = system: SK-MEL-5 melanoma
# UACC-62 melanoma = system: UACC-62 melanoma
# LOX IMVI melanoma = system: LOX IMVI melanoma
# SK-MEL-28 melanoma = system: SK-MEL-28 melanoma
Compound,growth (DU-145 prostate),growth (MALME-3M melanoma),growth (MDA-MB-231 breast),growth (RXF 393 renal),growth (SF-268 CNS),growth (SF-295 CNS),growth (SF-539 CNS),growth (UACC-257 melanoma) [%],growth (M14 melanoma),growth (HCT-15 colon),growth (HT29 colon),growth (SNB-75 CNS),growth (SNB-19 CNS),growth (U251 CNS),growth (PC-3 prostate),growth (SK-MEL-5 melanoma),growth (UACC-62 melanoma),growth (LOX IMVI melanoma),growth (SK-MEL-28 melanoma)
C=C1C(=O)O[C@H]2[C@H]1CC/C(COC(=O)c1ccc(Cl)nc1)=C\CC[C@@]1(C)O[C@@H]21,12.4%,-51% (active),-2.63% (active),-73.1% (active),56.9%,74.9%,-34.5% (active),34.4,9.23% (active),-14.6% (active),-6.31% (active),74.9%,56%,44.1%,53.2%,44.8%,-25.6% (active),-79.3% (active),1.37% (active)
Cc1cc(N2CCOCC2)nc(N(CCNc2ccnc3cc(Cl)ccc23)Cc2ccco2)n1,53.4%,62.8%,7.62% (active),10.6%,71.8%,6.25% (active),-31.8% (active),49.8,39.5%,35.8%,3.4% (active),59.5%,41.5%,6.13% (active),46.7%,39.7%,26%,18.1%,52.4%
CC(C(=O)O)N1C(N)=NNC1c1ccccc1O (stereo unspecified),102%,85.6%,76.6%,96.4%,84%,99.3%,103%,87.1,96.9%,68.4%,99.3%,74.4%,88.5%,85.9%,83.3%,85.5%,81.9%,78.3%,106%
Nc1n[nH]c2cccc(C#Cc3cccc(NC(=O)c4cccc(C(F)(F)F)c4)c3)c12,48.5%,-0.658% (active),9.5% (active),-13.7% (active),32.7%,50.3%,-19.9% (active),50.3,10.4%,30.2%,13.3%,30.5%,80.1%,49.4%,39.9%,43.9%,26.1%,2.44% (active),23.9%
COc1cc(/C=C/C(=O)N2CCC=CC2=O)cc(OC)c1OC,43.5%,10.5%,45.9%,9.03% (active),85.1%,94.1%,29.6%,66.4,55.7%,1.7% (active),23.2%,75.7%,72.9%,68.3%,79.7%,73.8%,40.8%,10.2%,56%
C=C1C(=O)O[C@H]2[C@H]1CC/C(COC(=O)c1ccc(C#N)cc1)=C\CC[C@@]1(C)O[C@@H]21,18.4%,-22.4% (active),2.94% (active),-47.7% (active),56.8%,73.3%,-32.3% (active),52.2,15.6%,-7.25% (active),-4.64% (active),77.3%,47.7%,40.6%,50.6%,42.9%,-25.2% (active),-81.4% (active),3.18% (active)
c1coc(CSc2ncnc3nc[nH]c23)c1,108%,125%,115%,91.1%,101%,142%,91.6%,97.3,101%,101%,110%,95.1%,,102%,90.1%,109%,98.3%,89.2%,108%
CC[C@H]1[C@@H]2C=C[C@@H]3[C@H]4C/C=C\C(=O)NCCC[C@@H]5NC(=O)/C(=C(O)/C=C/[C@@H]4C[C@@H]3[C@H]2C[C@H]1C)C5=O,-94% (active),-6.22% (active),-2.91% (active),-86.1% (active),-55.5% (active),-53.2% (active),-20.8% (active),23.4,-10.9% (active),-29.4% (active),14.4%,-85.6% (active),-40.6% (active),46.5%,-35.3% (active),-70.4% (active),72.6%,-84.8% (active),60.9%
CN(C)c1ncc(C#Cc2c(F)cccc2F)c2ccccc12,97.4%,113%,80.2%,93.2%,87.2%,102%,94.5%,99,86.3%,88.1%,70.6%,108%,88.8%,80%,75.7%,83.5%,71.4%,85.2%,102%
O=C(Nc1ccccc1Cl)c1c[nH]c(=O)c(-c2ccc(N3CCCOC4(CC4)C3)cc2)c1,77.6%,70%,77.7%,81.2%,69.8%,55.3%,76%,38,74.9%,78.8%,70.5%,73%,72.4%,75.9%,57.5%,8.08% (active),63.5%,46.7%,78.4%
CCOc1cccc(Nc2nc(N)nc3[nH]c4ccc(O)cc4c23)c1,49%,96.9%,54.8%,43%,44.6%,68.1%,81.4%,88.6,75.3%,85.4%,93.3%,46.1%,70.1%,79.7%,74.8%,54.4%,73.8%,36.7%,89.3%
C=C1C(=O)O[C@H]2[C@H]1CC/C(COC(=O)c1ccccc1)=C\CC[C@@]1(C)O[C@@H]21,6.11% (active),-65% (active),-37.1% (active),-84% (active),41%,60.8%,-65.5% (active),30,-31.9% (active),-66.1% (active),-62.7% (active),68.8%,33.1%,26.8%,,12%,-66.9% (active),-88.6% (active),-33.9% (active)
O=C(O)c1cn(C2CC2)c2cc(N3CCN(C(=O)CSc4nc(NS(=O)(=O)c5ccccc5)cc(=O)[nH]4)CC3)c(F)cc2c1=O,101%,82.4%,100%,112%,93.7%,104%,98.1%,95,83.7%,94.9%,119%,98.8%,99.3%,97.7%,,94.6%,83.8%,90.9%,98%
CCn1c(SC)nnc1-c1cc2c([nH]c3ccccc32)c(-c2cccc(O)c2)n1,28.1%,33.1%,23.1%,-32.9% (active),32.4%,-20.1% (active),-9.07% (active),57.4,10.8%,20.4%,50.7%,-23.1% (active),52.8%,15.5%,24.6%,-16.2% (active),36.7%,16.5%,41.3%
CCNC(=O)Oc1ccc(/C(=C(/CC)Cc2ccccc2)c2ccc(OCCN3CCOCC3)cc2)cc1,73.9%,81.1%,71.4%,42.7%,43.7%,68.7%,77.2%,79.4,41.6%,39.4%,28.6%,70.2%,76.7%,52.8%,20.2%,39.5%,73.2%,50.4%,80.6%
C/C(=N/NC(=O)Cn1c2ccccc2c2ccncc21)c1cccs1,108%,100%,97.4%,98.7%,95.5%,109%,108%,89.9,104%,99.8%,89.5%,104%,94.9%,97.5%,99.2%,99.4%,95.8%,104%,108%
